Results: PubChem BioAssay (Tox21)
Results filed as inconclusive are left out. A number with no mark means an inactive call. Calls come from the whole dose curve; as a rule, active = well fitted activation curve with a large enough effect in the repeat runs; inconclusive = weak or mixed curves; inactive = flat fitted curve, though single readings scatter.

assay: A CellTox Green Cytotoxicity Assay to monitor cytotoxicity in HepG2 cells - 8 hour (AID 1224890); details: CellTox Green fluorescence; series mostly up to 76.8 µM; cytotoxicity increase: at the top concentration; note: nearly all actives have a fitted effect of over 45% in size
Procedure, shortened: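 HepG2, 600 cells/well premixed w/ CellTox Green; 5 h settle, 37 C/5% CO2; pintool cpd add (DMSO); 37 C, 40 h; fluorescence read at 0, 8, 16, 24, 32, 40 h.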
% is set by controls: 0 for no effect and ±100 for the full control effect.

SMILES	cytotoxicity increase
CN1Cc2cc(C(=O)N3CCC(C4CCNCC4)CC3)ccc2NC(CC(=O)O)C1=O (stereo not given)	-8.15% [at 35.3 µM]
CC(=O)NO	-2.25% [at 35.3 µM]
CC(=O)[O][Al][O]C(C)=O	-18.4%
Cc1nn(C)c(Oc2ccccc2)c1/C=N/OCc1ccc(C(=O)OC(C)(C)C)cc1	-15%
O=C1OC(CN2CCOCC2)CN1/N=C/c1ccc([N+](=O)[O-])o1 (stereo not given)	-0.154% [at 35.3 µM]
COCCCN1CCC(NC(=O)c2cc(Cl)c(N)c3c2OCC3)CC1	-16.5% [at 35.3 µM]
C1CCCNCCC1	1.45%
CCC(Cl)CCC(Cl)C(Cl)CC(Cl)C(Cl)C(Cl)CCl (stereo not given)	-4.24%
CCCCC(CC)COC(=O)COc1ccc(Cl)cc1Cl (stereo not given)	-3.13%
CCC(C)O (stereo not given)	4.68%
C[C@@H](c1ncncc1F)C(O)(Cn1cncn1)c1ccc(F)cc1F (stereo not given in full)	-17.4% [at 35.3 µM]
CC(C)(C)OCC1CO1 (stereo not given)	-0.961%
COS(=O)(=O)C(F)(F)F	-4.22%
C[Si](C)(CCCN)O[Si](C)(C)CCCN	-4.83%
O=C1OC(=O)C2C3C=CC(C3)C12 (stereo not given)	-8.61%
CC(C)(C)Cl	4.51%
Cc1ccc(C(C)OC(=O)C2(C)CCC(C(=O)O)C2(C)C)cc1 (stereo not given)	1.21% [at 35.3 µM]
CC(CSC(=O)c1ccccc1)C(=O)N1C[C@@H](Sc2ccccc2)C[C@H]1C(=O)O (stereo not given in full)	-3.03% [at 15.8 µM]

SMILES	cytotoxicity increase
O=C(NCCO[N+](=O)[O-])c1cccnc1	-3.96% [at 35.3 µM]
CN(C)CCN(Cc1ccsc1)c1ccccn1	-2.56% [at 35.3 µM]
Nc1cc(C(=O)O)c(O)c(S(=O)(=O)O)c1	0.121%
O=S(c1cc(Cl)cc(Cl)c1O)c1cc(Cl)cc(Cl)c1O	15.5% [at 35.3 µM]
COC(=O)c1ccc(I)cc1S(=O)(=O)NC(=O)Nc1nc(C)nc(OC)n1	-0.291%
C[C@H]1C[C@H]2[C@@H]3CCC4=CC(=O)C=C[C@]4(C)[C@@]3(Cl)[C@@H](O)C[C@]2(C)[C@@]1(O)C(=O)CO	2.91% [at 35.3 µM]
CC(C)Nc1ccc(NC(C)C)c2c1C(=O)c1ccccc1C2=O	0.771% [at 35.3 µM]
CC(C)OC(=O)C(C)N(C(=O)c1ccccc1)c1ccc(F)c(Cl)c1 (stereo not given)	-4.01%
CC(C)(CO)[N+](=O)[O-]	0.513%
COc1ccc(C(=O)N2CCN(CC(=O)N3CCOCC3)CC2)cc1	-7.55% [at 35.3 µM]
O=C(O)c1ccccc1Cl	-6.32%
CCCCCCCC#N	6.37%
CCCCc1ncc(/C=C(\Cc2cccs2)C(=O)O)n1Cc1ccc(C(=O)O)cc1	-8.09% [at 35.3 µM]
CC1(c2ccccc2)OC(C(=O)O)=CC1=O (stereo not given)	-6.09% [at 35.3 µM]
NC(N)=NCCC[C@H](N)C(=O)O	-1.13% [at 6.97 µM]
CC/C=C\CCOC(=O)CC	-8.1%
CN1CCN(C(c2ccccc2)c2ccccc2)CC1	3.7% [at 35.3 µM]
